Experimental data as given in ChEMBL document CHEMBL2218924, “A broad activity screen in support of a chemogenomic map for kinase signalling research and drug discovery” (Biochem J, 2013).

What was measured:
[1] = target: Mitogen-activated protein kinase 11 (Homo sapiens) (UniProt Q15759); conditions: at 1 µM
[2] = target: Mitogen-activated protein kinase 11 (Homo sapiens) (UniProt Q15759); conditions: at 10 µM
[3] = target: T1, Mitogen-activated protein kinase 13 (Homo sapiens) (UniProt O15264); conditions: at 1 µM
T1 sequence (whole entry): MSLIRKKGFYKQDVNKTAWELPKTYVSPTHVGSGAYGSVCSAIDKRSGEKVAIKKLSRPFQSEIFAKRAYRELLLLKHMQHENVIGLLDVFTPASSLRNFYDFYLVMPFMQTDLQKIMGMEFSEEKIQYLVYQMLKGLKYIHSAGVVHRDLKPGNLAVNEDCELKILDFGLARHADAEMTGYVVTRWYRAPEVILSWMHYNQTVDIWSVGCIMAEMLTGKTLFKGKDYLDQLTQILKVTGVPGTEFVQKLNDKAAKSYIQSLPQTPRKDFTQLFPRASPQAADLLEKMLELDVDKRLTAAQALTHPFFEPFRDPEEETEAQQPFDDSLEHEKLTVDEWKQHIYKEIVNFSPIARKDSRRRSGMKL

[4] = target: T2, Serine/threonine-protein kinase Sgk1 (Homo sapiens) (UniProt O00141); conditions: at 1 µM
T2 sequence (whole entry): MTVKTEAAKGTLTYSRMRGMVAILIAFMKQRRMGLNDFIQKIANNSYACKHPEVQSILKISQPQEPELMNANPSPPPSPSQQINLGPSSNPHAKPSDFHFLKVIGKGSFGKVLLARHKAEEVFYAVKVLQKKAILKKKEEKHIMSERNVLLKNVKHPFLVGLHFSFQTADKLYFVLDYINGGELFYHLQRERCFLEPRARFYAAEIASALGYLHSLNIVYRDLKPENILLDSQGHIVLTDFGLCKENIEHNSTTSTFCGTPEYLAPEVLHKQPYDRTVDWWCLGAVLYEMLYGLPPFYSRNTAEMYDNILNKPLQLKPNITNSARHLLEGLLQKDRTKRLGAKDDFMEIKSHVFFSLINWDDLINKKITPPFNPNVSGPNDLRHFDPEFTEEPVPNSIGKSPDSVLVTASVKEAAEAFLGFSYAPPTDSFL

[5] = target: T2, Serine/threonine-protein kinase Sgk1 (Homo sapiens); conditions: at 10 µM
[6] = target: T3, Serine/threonine-protein kinase Sgk2 (Homo sapiens) (UniProt Q9HBY8); conditions: at 1 µM
T3 sequence (whole entry): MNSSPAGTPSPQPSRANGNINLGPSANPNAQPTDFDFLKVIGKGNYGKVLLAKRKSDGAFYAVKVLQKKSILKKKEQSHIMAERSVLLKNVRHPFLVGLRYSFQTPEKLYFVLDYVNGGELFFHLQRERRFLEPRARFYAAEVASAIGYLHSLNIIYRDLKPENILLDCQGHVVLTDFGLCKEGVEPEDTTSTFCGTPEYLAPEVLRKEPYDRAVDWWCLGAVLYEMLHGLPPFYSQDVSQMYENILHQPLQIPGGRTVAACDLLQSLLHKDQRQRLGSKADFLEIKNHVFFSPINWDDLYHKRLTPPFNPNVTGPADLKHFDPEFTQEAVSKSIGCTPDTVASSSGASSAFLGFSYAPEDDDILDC

[7] = target: T3, Serine/threonine-protein kinase Sgk2 (Homo sapiens); conditions: at 10 µM
[8] = target: T4, Serine/threonine-protein kinase Sgk3 (Homo sapiens) (UniProt Q96BR1); conditions: at 10 µM
T4 sequence (whole entry): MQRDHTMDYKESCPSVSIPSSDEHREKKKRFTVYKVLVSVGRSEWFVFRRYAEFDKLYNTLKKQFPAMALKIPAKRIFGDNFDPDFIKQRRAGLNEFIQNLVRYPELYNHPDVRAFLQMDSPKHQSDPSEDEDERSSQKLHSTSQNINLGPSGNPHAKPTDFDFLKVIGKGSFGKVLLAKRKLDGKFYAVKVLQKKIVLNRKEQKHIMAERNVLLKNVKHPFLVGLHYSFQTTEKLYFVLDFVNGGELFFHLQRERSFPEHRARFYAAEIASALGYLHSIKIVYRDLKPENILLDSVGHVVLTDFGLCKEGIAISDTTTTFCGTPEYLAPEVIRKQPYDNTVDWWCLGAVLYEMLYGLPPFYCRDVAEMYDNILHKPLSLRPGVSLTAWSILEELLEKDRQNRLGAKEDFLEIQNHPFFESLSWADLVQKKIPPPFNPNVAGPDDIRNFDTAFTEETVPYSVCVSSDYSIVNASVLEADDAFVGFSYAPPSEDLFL

[9] = target: Serine/threonine-protein kinase SIK1 (Homo sapiens) (UniProt P57059); conditions: at 1 µM
Chain of Serine/threonine-protein kinase SIK1 (Homo sapiens) (P57059 whole entry): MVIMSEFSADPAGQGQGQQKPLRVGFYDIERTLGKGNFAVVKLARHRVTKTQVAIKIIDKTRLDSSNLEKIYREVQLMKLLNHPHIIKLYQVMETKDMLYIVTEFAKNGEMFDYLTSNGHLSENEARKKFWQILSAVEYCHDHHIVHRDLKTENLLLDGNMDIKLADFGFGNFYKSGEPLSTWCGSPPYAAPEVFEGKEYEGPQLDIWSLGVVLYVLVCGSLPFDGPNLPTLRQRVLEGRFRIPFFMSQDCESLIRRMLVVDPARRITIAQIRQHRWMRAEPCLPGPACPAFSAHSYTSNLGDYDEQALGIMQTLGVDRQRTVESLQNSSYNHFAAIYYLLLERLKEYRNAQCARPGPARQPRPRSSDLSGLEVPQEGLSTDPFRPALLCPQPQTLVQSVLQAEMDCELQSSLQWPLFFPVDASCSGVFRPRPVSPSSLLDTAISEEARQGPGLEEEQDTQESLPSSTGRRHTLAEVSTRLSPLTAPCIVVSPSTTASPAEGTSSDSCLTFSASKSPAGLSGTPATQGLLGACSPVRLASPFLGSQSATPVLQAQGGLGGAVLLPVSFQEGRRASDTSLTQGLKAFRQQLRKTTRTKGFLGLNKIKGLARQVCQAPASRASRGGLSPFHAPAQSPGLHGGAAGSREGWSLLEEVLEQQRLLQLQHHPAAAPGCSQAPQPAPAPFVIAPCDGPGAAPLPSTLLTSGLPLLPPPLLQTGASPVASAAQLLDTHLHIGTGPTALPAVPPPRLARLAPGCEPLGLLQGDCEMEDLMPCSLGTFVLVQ

[10] = target: Serine/threonine-protein kinase SIK1 (Homo sapiens) (UniProt P57059); conditions: at 10 µM
[11] = target: SRSF protein kinase 1 (Homo sapiens) (UniProt Q96SB4); conditions: at 1 µM
Chain of SRSF protein kinase 1 (Homo sapiens) (Q96SB4 whole entry): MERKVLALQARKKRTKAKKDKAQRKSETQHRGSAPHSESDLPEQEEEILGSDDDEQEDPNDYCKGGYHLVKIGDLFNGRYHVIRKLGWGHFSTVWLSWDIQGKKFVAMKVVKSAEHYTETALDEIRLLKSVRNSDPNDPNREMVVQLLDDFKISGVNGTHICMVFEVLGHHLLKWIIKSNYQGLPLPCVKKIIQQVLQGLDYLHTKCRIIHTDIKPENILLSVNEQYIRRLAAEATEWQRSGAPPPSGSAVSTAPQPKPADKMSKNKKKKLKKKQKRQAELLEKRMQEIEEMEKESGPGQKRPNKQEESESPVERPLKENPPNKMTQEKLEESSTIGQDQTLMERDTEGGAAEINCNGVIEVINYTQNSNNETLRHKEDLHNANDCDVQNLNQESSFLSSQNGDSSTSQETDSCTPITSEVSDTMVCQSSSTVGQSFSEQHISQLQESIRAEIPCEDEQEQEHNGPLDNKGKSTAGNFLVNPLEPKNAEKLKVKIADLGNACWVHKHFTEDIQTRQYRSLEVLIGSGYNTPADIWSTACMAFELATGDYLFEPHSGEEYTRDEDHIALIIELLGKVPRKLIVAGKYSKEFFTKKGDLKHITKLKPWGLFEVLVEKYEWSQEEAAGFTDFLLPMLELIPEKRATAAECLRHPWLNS

[12] = target: SRSF protein kinase 1 (Homo sapiens) (UniProt Q96SB4); conditions: at 10 µM
[13] = target: SRSF protein kinase 2 (Homo sapiens) (UniProt P78362); conditions: at 1 µM
Chain of SRSF protein kinase 2 (Homo sapiens) (P78362 whole entry, looked up): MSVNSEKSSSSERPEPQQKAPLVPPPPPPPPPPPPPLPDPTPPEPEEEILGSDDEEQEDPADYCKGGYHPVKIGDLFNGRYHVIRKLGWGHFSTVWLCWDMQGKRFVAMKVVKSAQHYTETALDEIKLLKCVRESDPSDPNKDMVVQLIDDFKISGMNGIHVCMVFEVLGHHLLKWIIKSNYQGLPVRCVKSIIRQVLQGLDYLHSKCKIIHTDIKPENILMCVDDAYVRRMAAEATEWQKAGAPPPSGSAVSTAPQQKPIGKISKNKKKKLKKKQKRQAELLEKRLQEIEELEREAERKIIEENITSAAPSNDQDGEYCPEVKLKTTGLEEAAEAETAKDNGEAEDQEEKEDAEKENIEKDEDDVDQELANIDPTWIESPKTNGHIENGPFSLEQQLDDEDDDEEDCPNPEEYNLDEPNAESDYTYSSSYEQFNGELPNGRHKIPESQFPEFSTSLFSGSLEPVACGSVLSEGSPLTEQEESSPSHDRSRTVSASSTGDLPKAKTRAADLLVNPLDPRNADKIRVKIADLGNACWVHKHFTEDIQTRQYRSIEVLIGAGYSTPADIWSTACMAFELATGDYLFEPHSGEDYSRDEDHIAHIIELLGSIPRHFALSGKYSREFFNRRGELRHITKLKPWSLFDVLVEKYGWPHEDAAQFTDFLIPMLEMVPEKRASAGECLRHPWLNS

[14] = target: SRSF protein kinase 2 (Homo sapiens) (UniProt P78362); conditions: at 10 µM
[15] = target: Serine/threonine-protein kinase 33 (Homo sapiens) (UniProt Q9BYT3); conditions: at 1 µM
Chain of Serine/threonine-protein kinase 33 (Homo sapiens) (Q9BYT3 whole entry, looked up): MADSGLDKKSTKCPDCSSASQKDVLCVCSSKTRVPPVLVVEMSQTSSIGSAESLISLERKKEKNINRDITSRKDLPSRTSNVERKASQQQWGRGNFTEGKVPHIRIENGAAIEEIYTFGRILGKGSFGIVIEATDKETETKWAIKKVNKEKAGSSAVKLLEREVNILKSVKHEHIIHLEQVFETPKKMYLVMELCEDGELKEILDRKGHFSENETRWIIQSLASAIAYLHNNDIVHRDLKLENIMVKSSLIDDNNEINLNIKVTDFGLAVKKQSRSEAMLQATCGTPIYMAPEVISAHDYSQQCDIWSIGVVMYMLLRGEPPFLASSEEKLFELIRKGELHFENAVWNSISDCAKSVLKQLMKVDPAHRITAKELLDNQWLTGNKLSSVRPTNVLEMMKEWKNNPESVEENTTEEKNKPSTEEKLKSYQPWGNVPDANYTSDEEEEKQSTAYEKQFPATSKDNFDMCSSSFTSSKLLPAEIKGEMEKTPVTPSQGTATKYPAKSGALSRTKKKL

[16] = target: Serine/threonine-protein kinase 33 (Homo sapiens) (UniProt Q9BYT3); conditions: at 10 µM
[17] = target: Serine/threonine-protein kinase PLK2 (Homo sapiens) (UniProt Q9NYY3); conditions: at 1 µM
Chain of Serine/threonine-protein kinase PLK2 (Homo sapiens) (Q9NYY3 whole entry, looked up): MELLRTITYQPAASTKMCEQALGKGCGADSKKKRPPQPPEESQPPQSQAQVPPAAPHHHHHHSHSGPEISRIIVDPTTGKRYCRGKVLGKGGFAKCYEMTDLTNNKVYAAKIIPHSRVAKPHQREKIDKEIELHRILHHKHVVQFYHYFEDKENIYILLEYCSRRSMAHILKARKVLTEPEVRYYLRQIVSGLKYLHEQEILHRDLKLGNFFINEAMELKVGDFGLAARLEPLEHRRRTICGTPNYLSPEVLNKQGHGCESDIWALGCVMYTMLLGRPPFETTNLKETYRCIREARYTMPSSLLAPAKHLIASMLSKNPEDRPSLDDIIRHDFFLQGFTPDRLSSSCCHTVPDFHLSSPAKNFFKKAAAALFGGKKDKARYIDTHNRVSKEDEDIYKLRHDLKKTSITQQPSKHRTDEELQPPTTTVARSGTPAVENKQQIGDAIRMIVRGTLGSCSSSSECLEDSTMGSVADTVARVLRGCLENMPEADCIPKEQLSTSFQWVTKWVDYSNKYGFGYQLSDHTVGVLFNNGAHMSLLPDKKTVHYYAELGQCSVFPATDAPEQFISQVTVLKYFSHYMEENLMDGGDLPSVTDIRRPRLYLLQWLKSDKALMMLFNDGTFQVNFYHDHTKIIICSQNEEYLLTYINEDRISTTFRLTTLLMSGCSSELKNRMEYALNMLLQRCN

[18] = target: Serine/threonine-protein kinase PLK2 (Homo sapiens) (UniProt Q9NYY3); conditions: at 10 µM
[19] = target: Tyrosine-protein kinase SYK (Homo sapiens) (UniProt P43405); conditions: at 1 µM
[20] = target: T1, Mitogen-activated protein kinase 13 (Homo sapiens); conditions: at 10 µM

Chain of Mitogen-activated protein kinase 11 (Homo sapiens) (Q15759 whole entry): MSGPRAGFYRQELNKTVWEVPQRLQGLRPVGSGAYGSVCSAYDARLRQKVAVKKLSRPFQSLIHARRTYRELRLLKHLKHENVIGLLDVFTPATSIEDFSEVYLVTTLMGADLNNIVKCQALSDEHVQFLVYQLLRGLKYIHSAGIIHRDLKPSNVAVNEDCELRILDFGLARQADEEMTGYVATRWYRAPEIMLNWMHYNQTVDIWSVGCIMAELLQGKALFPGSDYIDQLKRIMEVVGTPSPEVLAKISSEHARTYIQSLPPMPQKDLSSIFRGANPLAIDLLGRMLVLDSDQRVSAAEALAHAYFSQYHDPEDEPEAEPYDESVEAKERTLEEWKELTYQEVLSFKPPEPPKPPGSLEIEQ

SMILES	residual activity [1]	residual activity [2]	residual activity [3]	residual activity [4]	residual activity [5]	residual activity [6]	residual activity [7]	residual activity [8]	residual activity [9]	residual activity [10]	residual activity [11]	residual activity [12]	residual activity [13]	residual activity [14]	residual activity [15]	residual activity [16]	residual activity [17]	residual activity [18]	residual activity [19]	residual activity [20]
Nc1ncnc2c1c(-c1ccc(Oc3ccccc3)cc1)cn2C1CCCC1	87%	75%	95%	110%	111%	98%	78%	86%	78%	27%	104%	103%	93%	90%	87%	57%	97%	93%	109%	
CN(C)S(=O)(=O)c1ccc2c(c1)/C(=C/c1cc3c([nH]1)CCCC3)C(=O)N2	94%		97%	82%	96%	115%	95%				20%	8%	34%	14%	85%	93%			97%	96%
O=c1cc(N2CCOCC2)oc2c1ccc1ccccc12	93%	101%	100%	105%	97%	92%	86%	97%	95%	93%	99%	93%	97%	97%	93%	101%	98%	85%		95%
O=C1Cc2c([nH]c3ccc([N+](=O)[O-])cc23)-c2ccccc2N1	100%	103%				65%	68%		100%	68%	105%									
COc1cc2nccc(Oc3ccc(NC(=O)Nc4cc(C)on4)c(Cl)c3)c2cc1OC	19%					103%	79%				98%		99%		81%	73%	105%	98%		97%
Cn1sc(=O)n(Cc2ccccc2)c1=O	89%	89%	100%	91%	96%	91%		86%		83%	83%	91%	93%	76%	95%	88%				98%
O=C(O)/C=C/c1cc(Br)c(Br)c(Br)c1Br	107%	126%	103%	100%	49%	83%	41%	84%		98%			103%	89%	103%	99%	39%		108%	93%
O=C1NC(=O)c2c1c1c3ccccc3[nH]c1n1cncc21	90%	87%	93%	66%	47%	52%	38%	67%	83%	44%	91%	76%	103%	72%	79%	70%	38%	38%	60%	88%
COc1cc2nccc(Oc3ccc(NC(=S)NC(=O)c4ccccc4C)cc3)c2cc1OC	83%	87%	101%			99%		79%	32%	37%	102%	96%	100%	91%	97%	90%	72%	35%	99%	87%
O=C1Cc2c([nH]c3ccc(Br)cc23)-c2ccccc2N1	98%	89%	98%	95%	81%	99%	74%	83%	91%	36%					97%	81%	99%	91%	72%	68%
O=C(NC(NC(=S)Nc1ccc(F)c([N+](=O)[O-])c1)C(Cl)(Cl)Cl)C(c1ccccc1)c1ccccc1 (stereo unspecified)	98%	97%	95%		83%			77%	136%			92%		98%	98%	91%	90%	87%		104%
O=C(CCCc1ccc(-c2ccccc2F)cc1)Nc1ccc(O)cc1	105%	95%	105%	83%	179%	131%	135%						106%	100%	100%	108%	109%	106%	100%	96%
CCCC(=O)Oc1ccc2[nH]c(C(=O)c3cc4ccccc4[nH]3)cc2c1	104%		104%	101%	95%	99%	96%	85%	83%	54%	104%	103%	103%	87%	92%	91%	102%	107%	126%	86%
CC(C)(C)n1nc(Cc2cccc3ccccc23)c2c(N)ncnc21	64%	22%	101%	100%	127%	101%	78%	105%	72%	49%	103%	101%	99%	94%	92%	100%	103%	95%	104%	95%
Nc1ncnc2[nH]nc(Nc3ccc(F)cc3)c12	103%		103%	94%	74%	113%	43%	80%	48%	6%	95%	79%	104%		100%	94%	102%	95%	91%	94%
CCOC(=O)c1c(C)[nH]c(/C=C2\C(=O)Nc3ccccc32)c1C	98%	77%				82%	76%			91%	92%	97%	93%	89%	89%	97%				
O=c1c(-c2ccc(F)cc2)c(-c2ccncc2)[nH]n1-c1ccc(Cl)cc1	23%	5%			101%				141%										41%	

SMILES	residual activity [1]	residual activity [2]	residual activity [3]	residual activity [4]	residual activity [5]	residual activity [6]	residual activity [7]	residual activity [8]	residual activity [9]	residual activity [10]	residual activity [11]	residual activity [12]	residual activity [13]	residual activity [14]	residual activity [15]	residual activity [16]	residual activity [17]	residual activity [18]	residual activity [19]	residual activity [20]
NC(=O)Nc1sc(-c2ccc(F)cc2)cc1C(N)=O	89%	68%	90%					85%	28%	5%	105%	78%	102%	75%	89%	63%	101%	73%		73%
O=C(c1ccccc1)c1ccc(N2CCOCC2)cc1O	96%	91%		79%	95%	134%	68%	88%	97%	95%			100%	94%	89%	98%			124%	
NC(=O)c1ccc(-c2nc(-c3ccc4c(c3)OCCO4)c(-c3ccccn3)[nH]2)cc1	93%	88%		98%	90%	97%	89%						91%	95%			93%	100%		
CC(C)[C@H](CO)Nc1nc(Nc2cc(N)cc(Cl)c2)c2ncn(C(C)C)c2n1	119%	99%				95%	51%	92%		18%					96%	62%				
CC(C)(C)c1nc2c3ccc(F)cc3c3c(=O)[nH]ccc3c2[nH]1	62%	69%		63%	68%	63%	55%		31%	42%	99%			73%	34%	24%	49%	44%		
COc1cc2c(cc1OC)-c1n[nH]c(Nc3cccc(F)c3)c1C2	60%	25%	102%	70%		109%	98%		4%	5%		105%							117%	74%
O=C1Nc2ccc(Cl)cc2/C1=C/c1cc(Cl)c(O)c(Cl)c1	88%	67%		64%	69%	84%	55%	81%	72%	71%			100%	69%	88%	94%	94%	92%	96%	93%
CN([C@@H](Cc1ccc(OS(=O)(=O)c2cccc3cnccc23)cc1)C(=O)N1CCN(c2ccccc2)CC1)S(=O)(=O)c1cccc2cnccc12	113%		81%	123%				83%		124%		86%					100%	99%		
Fc1ccc(-c2nc3n(c2-c2ccncc2)CCS3)cc1	80%	23%							139%			93%		79%						
CCCCc1c(-c2ccc(OC)cc2)[nH]c2nccnc12	106%			106%	117%	90%	81%	88%	86%	78%	118%	106%	90%	84%	106%				37%	
O=c1cc(N2CCNCC2)oc2c(-c3ccccc3)cccc12	95%	105%		80%	98%		79%	90%	82%	8%	99%	85%	91%	93%	98%	93%	99%	95%		83%
Nc1nc(Nc2ccc(S(N)(=O)=O)cc2)nn1C(=O)c1c(F)cccc1F	102%	77%		124%	75%		49%	79%	50%	6%	56%	7%				76%	96%	60%	47%	31%
Nc1ncnc2c1cnn2-c1ccccc1	97%	85%		90%	98%		68%	93%		138%				97%	97%	100%		97%		
COc1ccc(-c2cnc3c(-c4ccsc4)cnn3c2)cc1	94%	95%		99%	94%	97%	83%		87%	2%					95%	96%			127%	
CSc1nc(-c2ccc(F)cc2)c(-c2ccnc(NC(C)c3ccccc3)c2)[nH]1 (stereo unspecified)	10%	-2%					91%		144%	87%	94%	84%	91%	87%	92%	93%		87%	101%	
O=C1NC(=O)C(c2cn(CCCn3ccnc3)c3ccccc23)=C1Nc1ccccc1				46%	14%	52%	12%		79%	36%					75%	32%			105%	
